# Compounds without any hit were thinned out: in the full panel of roughly 83,000, 20% have a hit.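 The endpoint reported here, percent growth, reads 100 for growth as untreated, 0 for no net growth and -100 for all cells dead.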 The source made the active and inactive calls.
# System: ACHN renal
# Test: NCI-60 one-dose screen, 48 h (100 = growth as untreated, 0 = no growth, -100 = all killed)
# Conditions: 10 µM unless noted
# Description: Growth inhibition of the ACHN human tumor cell line is measured as a screen for anti-cancer activity. Cells are grown in 96 well plates and exposed to the test compound for 48 hours. Compounds are tested at a single concentration, which is 10^-5 M for most compounds. The reported endpoint is percent growth (GI% or GIPRCNT), where numbers from 0 - 100% represent growth inhibition, and numbers from -100% - 0 represent cell death. For example, a value of 40 represents 60% growth inhibition. A value of 0 means no net growth occurred over the course of the experiment. A value of -40 indicates 40% of cells at the beginning of the experiment died by the end of the experiment. A value of -100 means all cells are dead at the end of the experiment.
# NCI-60 Human Tumor Cell Lines Screen was performed using the standard one-dose NCI protocol, which is described in more detail at https://dtp.cancer.gov/discovery_development/nci-60/default.htm.
# Compounds with GIPRCNT values below 10 were considered active. Activity score was based on GIPRCNT using the following formula: […]
# Score is 0 for GIPRCNT values of 100 or above, 50 for GIPRCNT values of 0, and 100 for GIPRCNT values of -100.
row,SMILES,growth
1,COc1cccc(CNc2ncnc3c2ncn3C2OC(CO)C(O)C2O)c1O (stereo not given),-14.3% (active)
2,COC(C(=O)[C@@H](O)[C@@H](C)O)[C@@H]1Cc2cc3cc(O[C@H]4C[C@@H](O[C@H]5C[C@@H](O)[C@H](O)C(C)O5)[C@H](O)C(C)O4)c(C)c(O)c3c(O)c2C(=O)[C@H]1O[C@H]1C[C@@H](O[C@H]2C[C@@H](O[C@H]3C[C@@H](O)[C@H](OC)C(C)O3)[C@@H](O)C(C)O2)[C@H](O)C(C)O1 (stereo not given in full),4.45% (active)
3,O=C(Nc1ccc(NC(=O)c2cc(=O)[nH]c3ccccc23)cc1)Nc1cccc(C(F)(F)F)c1,95% (inactive)
4,Cc1nnc(NC(=O)c2nc(S(=O)(=O)Cc3ccc(F)cc3)ncc2Cl)s1,96.5% (inactive)
5,O=C1c2cccc(NCCN=Cc3cc(O)ccc3O)c2C(=O)c2c(NCCN=Cc3cc(O)ccc3O)cccc21,0.31% (active)
6,CC(C)NC1CCC(Nc2ccnc3cc(Cl)ccc23)CC1 (stereo not given),96.8% (inactive)
7,Cc1cccnc1NC(=S)Nc1ncccc1C,109% (inactive)
8,O=[N+]([O-])c1ccc(S(=O)(=O)N2CCN(C3=NS(=O)(=O)c4ccccc4N3c3ccccc3)CC2)cc1,99.3% (inactive)
9,COc1ccc(-c2nn(-c3ccccc3)cc2/C=C2/SC(=S)N(C)C2=O)cc1,-0.446% (active)
10,CN(C)Cc1ccc(NC(=O)c2cncc(C#Cc3cnc(N)c4ncccc34)c2)cc1F,61.1% (inactive)
11,COc1ccc(-c2nnc(-c3ccc4c(c3)nc(-c3ccncc3)n4C3CCCCC3)o2)cc1,89.2% (inactive)
12,O=C(c1ccc(-c2ccccc2)cc1)c1ccc([N+](=O)[O-])cc1,97.5% (inactive)
13,COc1cc(C(=O)n2nc(N3CCN(C)CC3)c3cc(N)ccc32)cc(OC)c1OC,36.8% (inactive)
14,COc1cc(OC)cc(C2=C3CC[C@@H]4[C@H](CC[C@]5(C)C(=O)CC[C@@H]45)C3=CC3C(O)c4cccnc4N4C(=O)COC234)c1 (stereo not given in full),102% (inactive)
15,COc1ccc2c(O)c(/C=C3\N=Nc4ccccc43)oc2c1C[C@@H]1CCNC[C@H]1F,61.3% (inactive)
16,Nc1ncnc2c1N=C(c1ccc3c(c1)OCO3)CC(c1cccc(Nc3ccnc4cc(Cl)ccc34)c1)N2 (stereo not given),67.5% (inactive)
17,COC(=O)c1cc(-c2ccccc2)[nH]c1N/N=C/c1c(Cl)cccc1Cl,44% (inactive)
18,C=C1C(=O)O[C@H]2[C@H]1CC/C(COC(=O)N[C@H]1C[C@H](O[C@H]3C[C@](O)(C(=O)CO)Cc4c(O)c5c(c(O)c43)C(=O)c3c(OC)cccc3C5=O)O[C@@H](C)[C@H]1O)=C\CC[C@@]1(C)O[C@@H]21,88.9% (inactive)
19,O=C1C(Cl)=C(Oc2ccccc2)C(=O)c2ccccc21,26.6% (inactive)
20,N#Cc1nn(-c2cc(=O)[nH]c3ccc(Cl)cc23)c(N)c1C#N,92.7% (inactive)

row,SMILES,growth
1,O=C(O)c1ccc(-n2cc(/C=N/Nc3ccc(F)cc3)c(-c3cc4ccccc4oc3=O)n2)cc1,41% (inactive)
2,N#Cc1cccc(NC(=O)c2oc3ccccc3c2-c2cnn(-c3ccccc3)c2)c1,80.6% [50 µM] (inactive)
3,O=[N+]([O-])c1ccc(N/N=C(/C(=N/Nc2ccc([N+](=O)[O-])cc2)c2ccccc2)c2ccccc2)cc1,-1.56% (active)
4,C1=CN2CC(c3ccccc3)=NNC2c2ccccc21 (stereo not given),85.7% (inactive)
5,COc1ccc(C(c2cc(OC)c(OC)c(OC)c2)N2CCN(c3ccccc3)CC2)cc1 (stereo not given),98% (inactive)
6,O=S(=O)(Nc1ccccc1)c1ccc(C2CC3(Cl)C(Cl)=C(Cl)C2(Cl)C3(Cl)Cl)cc1 (stereo not given),40% (inactive)
7,COc1ccc(OC)c(C(=O)/C=C/c2cc3c(c(OC)c2OC)OCO3)c1,68% (inactive)
8,C1=C(N2CCCC2)CCC1,111% (inactive)
9,O=C(CCC(=O)N/N=C/c1ccccc1O)N/N=C/c1ccccc1O,18.7% (inactive)
10,CCOC(=O)c1c(C)c2c(n1C)CSc1cc(C(=O)c3ccccc3)c(=O)[nH]c1-2,84.9% [100 µM] (inactive)
11,N#C/C(=C\c1ccc2ccccc2c1)c1cc2ccccc2[nH]1,50.4% (inactive)
12,Oc1c(Cl)cc(Cl)c2ccc(Cn3cc(-c4ccc(C(F)(F)F)cc4)nn3)nc12,36.7% (inactive)
13,CCOC(=O)c1[nH]c(=O)c2c(C)nc(-c3ccccc3)cc2c1O,110% (inactive)
14,Cc1ccc(C2=Nc3c(N)ncnc3NC(c3ccc4c(c3)OCO4)C2)cc1 (stereo not given),74.3% (inactive)
15,c1ccc(CNc2c3ccccc3nc3ccccc23)cc1,18.1% (inactive)
16,Cc1cc(Cl)ccc1NC(=O)c1cc2ccccc2cc1O,8.67% (active)
17,O=C(/C=C/c1ccc(Cl)cc1)c1cccc(Nc2nc(Nc3ccccc3)nc(Nc3ccccc3)n2)c1,92.9% (inactive)
18,CCN1CCN(Cc2cn(CC(=O)Nc3ccc4c(ccn4Cc4ccccc4)c3)nn2)CC1,102% (inactive)
19,O=C1c2cccnc2C(=O)c2c1c(C(=O)NCCCN1CCCCC1)c1ccccn21,-45.2% (active)
20,CCOC(=O)Cn1c(O)c(N=Nc2ccc(S(N)(=O)=O)cc2)c2cc(Br)ccc21,84.8% (inactive)
